The results in this text go back to PubChem BioAssay AID623868 (Vanderbilt High Throughput Screening Facility, 2012).

SMILES strings stand for the structures. Among all 2,100 compounds or so, about 760 (36%) were called active. Not all results are given here. A number with no mark means an inactive call.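 Rule for the calls: active = thallium-flux fluorescence traces judged by eye to show enhanced or reduced glutamate response, manual score 1 or -1, so both directions (some results past the limit were not filed as active); inactive = the rest, including fluorescent or raised-baseline compounds.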

This experiment is described as follows: non-GIRK thallium flux modulation in mGlu8 cells, confirmation, counter-screen for GIRK activator project, cell-based, HEK-293 rmGlu8, no GIRK (AID 623868).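 Note: extra codes mark interference with 3 for fluorescent and 4 for baseline rise.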 Conditions: thallium flux fluorescence, at 10 µM, actives lie on both sides, codes: 1 enhancer, -1 blocker, 0 none, thallium stimulus containing EC20 glutamate. For orientation: A counterscreen serves to expose hits that act by an unwanted route or on another target.
In the case of `O=c1c2cc(N3CCOCC3)ccc2[nH]c(=S)n1Cc1ccc(Cl)cc1`, the manual score was 0.
The figure for `Cc1cccc(N2C(=O)CS/C2=N\NC(=O)c2ccc(Cl)cc2)c1C` is 1 (active).
Consider `O=C(C1CCC(Cn2c(=S)[nH]c3ccccc3c2=O)CC1)N1CCN(c2ccccc2)CC1` (centres undefined), for which the manual score is 0.
The figure for `O=C(c1cccc(F)c1)N1CCN(Cc2ccco2)CC1` is 0.
The figure for `CC(C)OC(=O)c1c(NS(=O)(=O)c2ccccc2)sc2c1CCCC2` is 1 (active); for `CCCOC(=S)NC(=O)c1sc2ccccc2c1Cl` it is 1 (active); for `CN(C(=S)NC(=O)CCCOc1ccc(Cl)cc1Cl)c1ccccc1` it is 1 (active).
The figure for `CCOC(=O)C(CC)Sc1nnc2cc(C)c3ccccc3n12` (centres undefined) is -1 (active).
Turning to `Cc1cc(C)c(-n2c(C)cc(/C=C3/NC(=O)NC3=O)c2C)c(C)c1`, the manual score was 0.
The figure for `CCC/C(=N/NC(=O)c1cccc(Cl)c1)c1ccccc1` is 1 (active); for `COc1ccc(CNCCC(c2ccc(F)cc2)c2ccc(OC)cc2)cc1` (centres undefined) it is 0.
On to `O=c1c2ccc(Cl)cc2nc(-c2cccc(C(F)(F)F)c2)n1O`, for which the manual score was 1 (active).
For the compound `CC1CCN(CC(O)COC2CCC(C(C)(C)C)CC2)CC1` (centres undefined), the manual score is 0.
For `C=C(C)C1CC=C(C)/C(=N/NC(=O)COc2ccc(C)cc2)C1` (centres undefined), the manual score was 0.
Take `CCC(=O)Nc1ccc2c(c1)ncn2-c1ccc(OC)cc1`: the manual score is 0.
The figure for `CCn1c(CCNC(=O)c2cccs2)nnc1SCC(=O)Nc1ccc(Cl)cc1` is 0; for `CCc1c(C)sc(NC(=O)CCc2ccc(OC)cc2)c1C(N)=O` it is 0.
The figure for `FC(F)(F)c1cnc(NNC(=S)Nc2ccc(Cl)cc2)c(Cl)c1` is 1 (active).
As to `CCOC(=O)C1=C(O)C(=O)N(c2ccc(S(N)(=O)=O)cc2)C1c1ccccc1` (centres undefined), the manual score is -1 (active).
As for `O=C(Nc1ccccc1N1CCCCC1)c1ccccc1F`, the manual score was 0.
The figure for `CCCCc1ccc(NC(=S)Nc2cccnc2)cc1` is 0; for `COc1ccc(S(=O)(=O)N(CCc2ccccc2)CC(=O)O)cc1` it is 0; for `S=c1[nH]nc(COc2ccccc2)n1C1CCCCC1` it is 1 (active).
Regarding `Cc1cccc(S(=O)(=O)NC(Cc2c[nH]c3ccccc23)C(=O)O)c1` (centres undefined), the manual score is 0.
On to `CCNc1nnc(-c2ccc(C)cc2)o1`, for which the manual score is 0.
The figure for `COc1ccc(-c2c3c(=O)n(C)c(=O)n(C)c3cn2-c2ccccc2)cc1` is 0; for `CCCn1nc2cc(C(=O)NCCc3ccc(C)cc3)ccc2c1OCC` it is 0.
The figure for `COc1ccccc1-c1ccc(NC2CCCC2)nn1` is -1 (active); for `CCCc1nc2scc(-c3ccccc3)c2c(=O)n1N` it is 0; for `CN1CCN(C(=O)Nc2cccc3ccccc23)CC1` it is 0.
For `CC(C)(C)C(=O)NC(=S)NNC(=O)c1sc2ccccc2c1Cl`, the manual score is 1 (active).
The figure for `O=C(Nc1cccc(-c2nnc(-c3ccccc3)o2)c1)C1CCCO1` (centres undefined) is 0; for `CCOc1ccc(-c2nc(-c3cccnc3)no2)cc1OCC` it is 0; for `C=CCn1c(O)c(N=NC(=O)OC(C)(C)C)c2ccccc21` it is 1 (active).
The figure for `COC(=O)c1ccc(N2C(=O)CC(Sc3n[nH]c(C)n3)C2=O)cc1` (centres undefined) is 0.
The figure for `CCCCNC(=S)N/N=C1\C(=O)c2cccc3cccc1c23` is 1 (active).
For the compound `C=CCN1CCN(C(c2ccc(Cl)cc2)c2nnnn2CCc2ccc(OC)c(OC)c2)CC1` (centres undefined), the manual score was 0.5.
The figure for `CCS(=O)(=O)Nc1ccc(-c2nnc(SCC(=O)c3ccc(NC(C)=O)c(OC)c3)o2)cc1` is 0.
As to `O=C(CCCc1nc(-c2ccc(Cl)cc2)no1)Nc1cccnc1`, the manual score is 0.
The figure for `Cn1c(SCC(=O)c2cc3ccccc3o2)nnc1-c1ccccc1` is 0.
The figure for `Cc1cc(C=C2C(=O)c3ccccc3C2=O)c(C)n1-c1ccccc1` is 3; for `CCCOc1ccc(NCC(=O)Nc2ccc(C)cc2C)cc1` it is 0.
The figure for `CCCCNC(=S)NC(=O)c1ccccc1Br` is 1 (active).
In the case of `S=c1nn[nH]n1C12CC3CC(CC(C3)C1)C2`, the manual score is 1 (active).
The figure for `CCNC(=S)N/N=C1\C(=O)c2cccc3cccc1c23` is 1 (active); for `COC(=O)c1cccc(NC(=S)Nc2cccc(Cl)c2Cl)c1` it is 1 (active).
The figure for `Cc1cc(C)cc(OCC(=O)N2N=C(C(F)(F)F)CC2(O)C(C)(C)C)c1` (centres undefined) is 0; for `CCSc1nnc(NC(=O)CC)s1` it is 0.
For the compound `COc1ccc(N/C(C)=C2/C(=O)C(=O)N(CCO)C2c2ccc(Br)cc2)cc1` (centres undefined), the manual score was 0.
The figure for `Cc1onc(-c2ccccc2)c1C(=O)NNC(=S)NC(=O)c1ccc(Br)cc1` is 1 (active); for `O=C(NC(=S)N1CCN(Cc2ccc3c(c2)OCO3)CC1)c1ccc(Cl)cc1` it is 1 (active).
The figure for `COc1ccc(Nc2nc(C)cc(C)c2C#N)cc1OC` is 0; for `Cc1ccccc1CNS(=O)(=O)c1ccc2c(c1)OCCO2` it is 0; for `CC1(C)CC(=O)C2=C(C1)OC(/N=C/N1CCOCC1)=C(C#N)C2c1ccccc1` (centres undefined) it is -1 (active).
Regarding `CC1=NCCN1S(=O)(=O)c1cc(Cl)ccc1Cl`, the manual score was 0.
The figure for `NS(=O)(=O)c1ccc(CCNC2CC(=O)N(Cc3ccccc3)C2=O)cc1` (centres undefined) is 0; for `CCCc1cc(-c2n[nH]c(=S)n2CC(C)C)cs1` it is 1 (active).
The figure for `Cc1ccc(C(=O)N/N=C/C2=Cc3ccccc3OC2C)cc1` (centres undefined) is 1 (active); for `CCOC(=O)/C(=C/C=C1\Sc2ccccc2N1CC)C(C)=O` it is 3.
The figure for `C=CCNCc1cccn1-c1sc2c(c1C#N)CCCC2` is 0.
Consider `CCOC(=O)CSC1=C(C#N)C(=O)NC(c2ccc(OC)c(OC)c2)S1` (centres undefined), for which the manual score was 0.
For `COc1ccc(OC)c(Nc2ncnc3c2cnn3-c2cccc(C)c2)c1`, the manual score was 0.
The figure for `CCn1cc(C(=O)N2CC=C(c3ccccc3)CC2)c(=O)c2ccc(C)nc21` is -0.5; for `CCOC(=O)C1CCN(C(=O)N(C)C)CC1` it is 0.
The figure for `O=C1CC(c2ccncc2)c2cc3c(cc2N1)OCCO3` (centres undefined) is 0.
For `Cc1ccc(S(=O)(=O)c2c(C)cc(C)nc2Cl)c(C)c1`, the manual score is 0.
The figure for `COC(=O)Nc1nc(C)c(C(=O)N(C)C)s1` is 0.
`Clc1ccccc1-c1nnc2sc(CCc3ccccc3)nn12`: the manual score is 0.
Consider `Cc1nc2ccccn2c1-c1csc(NCc2ccco2)n1`, for which the manual score is -0.5.
The figure for `CCCc1ccc(OCC(=O)NNC(=S)NC(=O)c2ccco2)cc1` is 1 (active).
The figure for `CNC(=S)N=Nc1c(O)[nH]c2ccc(C(C)C)cc12` is 1 (active); for `Cc1ccc(C)c(C(=O)c2c(C)nc3sccn23)c1` it is 0; for `CCCCCCc1cc2cc(-c3nnc(-c4cc(OC)c(OC)c(OC)c4)o3)c(=O)oc2cc1O` it is 3.
The figure for `CCN(CC)C(=O)CSc1nnc(NC(=O)CCc2ccccc2)s1` is 0.
For `CC(Nc1nc(N2CCCCC2)nc2ccccc12)c1ccccc1` (centres undefined), the manual score is 0.
The figure for `COc1cc(OC)cc(C(=O)Nc2nc(-c3ccccc3)c(-c3ccccc3)o2)c1` is 1 (active).
The figure for `CCCCOC(=O)c1ccc(NC(=S)NC(=O)c2c(Br)c(C)nn2C)cc1` is 1 (active).
The figure for `O=C(CSc1nc(-c2ccccc2)cc(=O)[nH]1)N1CCc2ccccc21` is 0; for `COCCN(C(=O)Cc1cccs1)C(C(=O)NCc1ccc(OC)cc1)c1ccccc1` (centres undefined) it is 0.
Regarding `O=C(NC(=S)N1CCc2ccccc21)c1ccccc1`, the manual score is 1 (active).
The figure for `CCC(=O)Oc1oc(-c2ccccc2)nc1C=Nc1ccccc1OC` is -1 (active); for `O=C(COc1ccc(Br)cc1Cl)NC(=S)N1CCc2ccccc21` it is 0.
The figure for `O=C(NN=c1c(=O)c2ccccc2c1=O)c1ccccc1` is 1 (active).
The figure for `CCn1c(=S)[nH]c2cc(C(=O)OC)ccc2c1=O` is 1 (active); for `COc1cc(NC(=O)c2ccc(C)cc2)c(OC)cc1NC(=O)CN1CCCCC1` it is 0.
Turning to `Cc1ccc2c(c1)N(CC(=O)N(Cc1ccccn1)Cc1ccco1)C(=O)C(C(C)C)O2` (centres undefined), the manual score is 0.
The figure for `COc1cc(/C=C2\SC(=S)NC2=O)ccc1OS(=O)(=O)c1ccccc1` is 1 (active).
The figure for `COCCCN1C(=O)C(=O)/C(=C(/O)c2ccc(C)cc2)C1c1ccccc1` (centres undefined) is -1 (active); for `Cc1ccc(C)c(OCC(O)CN2C(C)CCCC2C)c1` (centres undefined) it is 0; for `O=C(Nc1nnc(-c2ccco2)o1)c1ccc2ccccc2c1` it is 1 (active).
The figure for `CCOC(=O)C1=C(C)NC2=C(C(=O)C(C(=O)OCC)C(c3ccccc3OC)C2)C1c1ccccn1` (centres undefined) is 0; for `Cc1cc(N2CCC(C)CC2)n2ncc(-c3ccccc3)c2n1` it is 0; for `O=C(CSc1nc(-c2ccc(F)cc2)cs1)N1CCOCC1` it is 0.
On to `Cc1ccc(/C=N/NC(=S)N2CCOCC2)cc1`, for which the manual score is 1 (active).
Consider `CCC1(C)Cc2c(sc3[nH]c(=S)n(Cc4ccccc4)c(=O)c23)CO1` (centres undefined), for which the manual score was 1 (active).
The figure for `CCCOc1nc2c(c(=O)n(C)c(=O)n2C)n1Cc1cccc2ccccc12` is 0.
Take `O=C(O/N=C\c1ccc(N2CCCCC2)c([N+](=O)[O-])c1)c1c(F)cccc1F`: the manual score is 0.
The figure for `S=C(Nc1cccc(Br)c1)c1ccccc1` is 0; for `C/C(=N/NC(=S)Nc1ccccc1)c1ccc2c(c1)OCO2` it is 1 (active); for `CCOC(=O)C1CCN(C(=O)CN(c2ccc(Cl)c(C(F)(F)F)c2)S(C)(=O)=O)CC1` it is -1 (active).
The figure for `CCCCc1cc(=O)oc2cc(C)cc(O)c12` is -0.5; for `Cc1ccc(N2CC(C(=O)N/N=C/c3sccc3C)CC2=O)cc1` (centres undefined) it is 0.
The figure for `CN(C)CCNC(=O)c1ccc2c(c1)N(Cc1ccc(F)cc1)CCS2` is 0; for `CCN(CC)CCn1c(NC(=O)c2ccc(Cl)cc2)nc2ccccc21` it is 0; for `CCOc1ccccc1NC(=O)Nc1cccc(C(C)=O)c1` it is 0.
In the case of `Cc1cccc(C)c1NC(=S)NC(=O)CCc1ccccc1`, the manual score was 1 (active).
The figure for `C/C(=N\NC(=O)c1cccc(F)c1)c1ccc(Br)s1` is 1 (active).
The figure for `NC(=O)SCC(=O)Nc1cccc(Cl)c1` is 0.
The figure for `COc1ccc(-n2ncc3c(NCc4cccs4)ncnc32)cc1` is 0; for `COc1cccc(N(CC(=O)NCc2cccnc2)S(C)(=O)=O)c1` it is 0; for `CCOC(=O)c1ccccc1NC(=O)CSc1nnc(Cc2cccn2C)n1-c1ccc(C)cc1` it is -1 (active).
Regarding `CCN(C(=O)CN1CCN(c2ccccc2O)CC1)c1c(N)n(Cc2ccccc2)c(=O)[nH]c1=O`, the manual score is 0.
The figure for `CC(=O)Nc1ccc(Oc2ncccn2)cc1` is 0.
The figure for `Oc1cccc(NC(=S)Nc2ccc(SC(F)F)cc2)c1` is 0.
